Here are results for 18 molecules from PubChem BioAssay (NCI).

This is part of a sample that, as a whole, favours compounds with a hit. Of some 83,000 tested, about 20% had one in any assay.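 Step 1: grow cells in 96-well plates. Step 2: add test compound at a single concentration. Step 3: incubate 48 h. Step 4: record percent growth.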 Values without a mark were called inactive. Activity calls are given as the source filed them. How the source made its calls: active means growth percent below 10; inactive means the rest.

Holding throughout (assay): NCI-60 one-dose screen, 48 h (100 = growth as untreated, 0 = no growth, -100 = all killed)
Common to all, as to conditions: 10 µM unless noted

Assay [1] deals with T-47D breast.
Assay [2] deals with BT-549 breast.
In assay [3] the test system is MDA-MB-435 melanoma.
Assay [4] has as its system SW-620 colon.
The subject of assay [5] is MCF7 breast.
Assay [6] concerns HCT-116 colon.
In assay [7] the test system is HCC-2998 colon.
Assay [8] concerns KM12 colon.

With `C=C(OC(C)=O)c1ccccc1`, the growth in assay [1] is 89.5%; in assay [2], 107%; in assay [3] it was 107%; in assay [4], 97.4%; in assay [5], 97.1%; in assay [6], 98%. In addition, the growth in assay [7] is 110%; in assay [8], 102%.
Take `ClCc1cccc2c(CCl)cccc12`: the growth in assay [1] was 4.84% (active); in assay [2] it was -74% (active); in assay [3], 84.3%; in assay [4] it was 70.8%; in assay [5], 24.4%; in assay [6] it was -86.3% (active). For the same molecule, the figures for the growth in assay [7] and in assay [8] were 55.8% and 13.7%, respectively.
For the molecule `S=CN1CCCCC1`, the growth in assay [1] is 103%; in assay [2], 105%; in assay [3], 103%; in assay [4] it was 105%; in assay [5], 96.3%; in assay [6] it was 102%. Further, the growth in assay [7] was 103%; in assay [8] it was 98.8%.
For `CCOP(=O)(OCC)/C(=C\N1C(=O)CC(=O)NC1=S)C(=O)OC`, the growth in assay [1] is 95%; in assay [2], 116%; in assay [3] it was 102%; in assay [4], 101%; in assay [5] it was 94.7%; in assay [6], 115%. Further, the growth in assay [7] was 85.7%; in assay [8], 105%.
With `OCC(O)COc1ccc(Cl)cc1Cl` (centres undefined), the growth is 81.5% in assay [1]; 101% in assay [2]; 103% in assay [3]; 114% in assay [4]; 95.6% in assay [5]; 93% in assay [6]. Besides, the growth in assay [7] was 98.3%; in assay [8] it was 106%.
For `Oc1ccc2ccccc2c1CN1CCOCC1`, the growth in assay [1] was 104%; in assay [2], 103%; in assay [3], 112%; in assay [4], 113%; in assay [5], 106%; in assay [6] it was 103%. For the same molecule, the growth is 105% in assay [7] and 114% in assay [8].
Take `CCN(CC)CCCC(C)NC(=S)N/N=C(\C)c1ccccn1` (centres undefined): the growth was 56.7% in assay [1]; 65.5% in assay [2]; 54.8% in assay [3]; 47.5% in assay [4]; 25.7% in assay [5]; 23.9% in assay [6]. Also, the growth in assay [7] is 56.8%; in assay [8], 36.4%.
`CC(CO)(CO)C(=O)O`: the growth in assay [1] was 95.5%; in assay [2], 109%; in assay [3], 105%; in assay [4], 104%; in assay [5] it was 101%; in assay [6], 102%. Further, the growth in assay [7] was 94.6%; in assay [8], 106%.
Consider `OC(CBr)CCBr` (centres undefined), for which the growth is 93.6% in assay [1]; 124% in assay [2]; 97.2% in assay [3]; 104% in assay [4]; 86.6% in assay [5]; 104% in assay [6]. Besides, the growth in assay [7] was 111%; in assay [8], 113%.
Regarding `CC(=O)N(C(C)=O)c1ccc(C)cc1`, the growth was 102% in assay [1]; 101% in assay [2]; 111% in assay [3]; 102% in assay [4]; 87.6% in assay [5]; 117% in assay [6]. For the same molecule, the growth in assay [7] was 98.2%; in assay [8], 103%.
As to `c1ccc2c(NCCCN3CCN(CCCNc4c5ccccc5nc5ccccc45)CC3)c3ccccc3nc2c1`, the growth in assay [1] is -7.72% [100 µM] (active); in assay [2] it was -61.4% [100 µM] (active); in assay [3], -88.4% [100 µM] (active); in assay [4], -22.7% [100 µM] (active); in assay [5], -56.5% [100 µM] (active); in assay [6], -49.6% [100 µM] (active). The growth in assay [7] is -76.6% [100 µM] (active); in assay [8], -14.9% [100 µM] (active).
As to `Nc1ccn(C2CC(N)C(CO)O2)c(=O)n1` (centres undefined), the growth in assay [1] was 81.1%; in assay [2], 71.8%; in assay [3], 83.6%; in assay [4], 88.8%; in assay [5], 66.5%; in assay [6], 63.6%. Besides, the figures for the growth in assay [7] and in assay [8] were 74.8% and 97.4%, respectively.
In the case of `C[C@H](CCC[C@H](C)OS(=O)(=O)c1ccccc1)OS(=O)(=O)c1ccccc1`, the growth was 100% in assay [1]; 125% in assay [2]; 108% in assay [3]; 105% in assay [4]; 101% in assay [5]; 95.1% in assay [6]. Further, the growth was 120% in assay [7] and 107% in assay [8].
Consider `CCCC(=O)CC(=O)c1ccccc1`, for which the growth is 96.1% in assay [1]; 101% in assay [2]; 110% in assay [3]; 105% in assay [4]; 97.2% in assay [5]; 94.8% in assay [6]. Moreover, the growth in assay [7] is 99.1%; in assay [8] it was 102%.
In the case of `CC(C)N1CC(=O)N2CSCC2C1=O` (centres undefined), the growth was 108% in assay [1]; 110% in assay [2]; 105% in assay [3]; 102% in assay [4]; 98.7% in assay [5]; 112% in assay [6]. The figures for the growth in assay [7] and in assay [8] were 102% and 98%, respectively.
Turning to `CC(=O)C1C(=O)C(=O)N(c2ccc(Cl)c(Cl)c2)C1=O` (centres undefined), the growth in assay [1] was 93.2%; in assay [2], 97.5%; in assay [3], 103%; in assay [4] it was 108%; in assay [5], 89.1%; in assay [6], 91.3%. For the same molecule, the growth in assay [7] was 101%; in assay [8] it was 103%.
For `CC(=O)N(CCCCCCN(C(C)=O)C(C)=O)C(C)=O`, the growth in assay [1] is 101% [100 µM]; in assay [2], 98.4% [100 µM]; in assay [3], 98.5% [100 µM]; in assay [4] it was 108% [100 µM]; in assay [5], 87.8% [100 µM]; in assay [6], 101% [100 µM]. Further, the growth is 114% [100 µM] in assay [7] and 99.2% [100 µM] in assay [8].
Regarding `CCC1CCC(C)NC1` (centres undefined), the growth in assay [1] was 106%; in assay [2], 101%; in assay [3] it was 104%; in assay [4], 96.9%; in assay [5], 95%; in assay [6] it was 98.8%. The growth in assay [7] is 106%; in assay [8], 97.6%.
